# According to PubChem BioAssay AID1159580 (chemical genetic matrix, 2015):
# Hit rate of the full screen: of about 5,500 compounds, about 2,000 (36%) were called active. About 18% were inconclusive and are not listed. Some of the results follow. Values without a mark were called inactive. Rule as the data show it: active = normalized growth mostly below about 0.91 (no sharp cut-off); inconclusive = no clear call, values can overlap the other calls; inactive = mostly above about 0.92.
# Experiment: chemical genetic growth profiling, strain panel (AID 1159580);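 also: tested at 20 µM; growth read once vehicle control cultures reached saturation at 30 °C; 1 = growth at the plate median or of vehicle wells; lower values mean less growth of the strain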
# Conditions: growth OD
smiles,measurement,setting,value
COc1cc2c(cc1OC)[C@@H]1C(=O)c3ccc4c(c3O[C@@H]1CO2)CC(C(C)C)O4 (stereo partly drawn),normalized growth,"S. cerevisiae deletion strains, locus YKL009W, strain mrt4, stronger effect = lower value",1.01
same,normalized growth,"S. cerevisiae deletion strains, locus YKL068W, stronger effect = lower value",0.999
same,normalized growth,"S. cerevisiae deletion strains, locus YKL085W, strain MDH1 (second series), stronger effect = lower value",0.999
same,normalized growth,"S. cerevisiae deletion strains, locus YKL085W, strain MDH1, stronger effect = lower value",0.999
same,normalized growth,"S. cerevisiae deletion strains, locus YKL160W, strain elf1, stronger effect = lower value",0.978
same,normalized growth,"S. cerevisiae deletion strains, locus YKL190W, strain CNB1, stronger effect = lower value",0.998
same,normalized growth,"S. cerevisiae deletion strains, locus YKR001C, strain vps1, stronger effect = lower value",0.849 (active)
same,normalized growth,"S. cerevisiae deletion strains, locus YKR026C, strain gcn3, stronger effect = lower value",0.991
same,normalized growth,"S. cerevisiae deletion strains, locus YKR091W, strain srl3, stronger effect = lower value",0.997
same,normalized growth,"S. cerevisiae deletion strains, locus YLL001W, strain dnm1, stronger effect = lower value",0.943
same,normalized growth,"S. cerevisiae deletion strains, locus YLL026W, stronger effect = lower value",0.98
same,normalized growth,"S. cerevisiae deletion strains, locus YLL041C, strain sdh2, stronger effect = lower value",1
same,normalized growth,"S. cerevisiae deletion strains, locus YLR027C, strain aat2, stronger effect = lower value",0.935
same,normalized growth,"S. cerevisiae deletion strains, locus YLR039C, strain RIC1, stronger effect = lower value",0.849
same,normalized growth,"S. cerevisiae deletion strains, locus YLR058C, strain SHM2, stronger effect = lower value",0.987
same,normalized growth,"S. cerevisiae deletion strains, locus YLR102C, strain apc9, stronger effect = lower value",1.01
same,normalized growth,"S. cerevisiae deletion strains, locus YLR113W, strain HOG1, stronger effect = lower value",1.02
same,normalized growth,"S. cerevisiae deletion strains, locus YLR221C, strain rsa3, stronger effect = lower value",0.966
same,normalized growth,"S. cerevisiae deletion strains, locus YLR258W, strain gsy2, stronger effect = lower value",0.985
same,normalized growth,"S. cerevisiae deletion strains, locus YLR262C, strain YPT6 (second series), stronger effect = lower value",0.897
same,normalized growth,"S. cerevisiae deletion strains, locus YLR262C, strain YPT6, stronger effect = lower value",0.822
same,normalized growth,"S. cerevisiae deletion strains, locus YLR268W, strain sec22, stronger effect = lower value",0.976
same,normalized growth,"S. cerevisiae deletion strains, locus YLR320W, strain mms22, stronger effect = lower value",0.923
same,normalized growth,"S. cerevisiae deletion strains, locus YLR330W, strain CHS5, stronger effect = lower value",1
same,normalized growth,"S. cerevisiae deletion strains, locus YLR342W, strain FKS1 (second series), stronger effect = lower value",0.999
same,normalized growth,"S. cerevisiae deletion strains, locus YLR342W, strain FKS1, stronger effect = lower value",0.975
same,normalized growth,"S. cerevisiae deletion strains, locus YLR357W, strain rsc2, stronger effect = lower value",0.958
same,normalized growth,"S. cerevisiae deletion strains, locus YLR370C, strain arc18, stronger effect = lower value",0.984
same,normalized growth,"S. cerevisiae deletion strains, locus YLR371W, strain rom2, stronger effect = lower value",1
same,normalized growth,"S. cerevisiae deletion strains, locus YLR384C, strain iki3, stronger effect = lower value",0.981
same,normalized growth,"S. cerevisiae deletion strains, locus YLR418C, strain cdc73, stronger effect = lower value",0.921
same,normalized growth,"S. cerevisiae deletion strains, locus YML016C, strain PPZ1, stronger effect = lower value",1
same,normalized growth,"S. cerevisiae deletion strains, locus YML032C, strain rad52, stronger effect = lower value",1
same,normalized growth,"S. cerevisiae deletion strains, locus YML120C, strain ndi1, stronger effect = lower value",0.986
same,normalized growth,"S. cerevisiae deletion strains, locus YML124C, strain tub3, stronger effect = lower value",0.999
same,normalized growth,"S. cerevisiae deletion strains, locus YMR058W, strain fet3, stronger effect = lower value",0.983
same,normalized growth,"S. cerevisiae deletion strains, locus YMR078C, strain ctf18, stronger effect = lower value",0.996
same,normalized growth,"S. cerevisiae deletion strains, locus YMR125W, strain sto1, stronger effect = lower value",0.99
same,normalized growth,"S. cerevisiae deletion strains, locus YMR129W, stronger effect = lower value",0.979
same,normalized growth,"S. cerevisiae deletion strains, locus YMR205C, strain PFK2, stronger effect = lower value",0.924
same,normalized growth,"S. cerevisiae deletion strains, locus YMR223W, strain ubp8, stronger effect = lower value",1
same,normalized growth,"S. cerevisiae deletion strains, locus YMR231W, strain pep5, stronger effect = lower value",0.992
same,normalized growth,"S. cerevisiae deletion strains, locus YMR263W, strain SAP30, stronger effect = lower value",1
same,normalized growth,"S. cerevisiae deletion strains, locus YMR307W, strain GAS1, stronger effect = lower value",0.872
same,normalized growth,"S. cerevisiae deletion strains, locus YNL067W, strain RPL9B, stronger effect = lower value",0.993
same,normalized growth,"S. cerevisiae deletion strains, locus YNL071W, strain lat1, stronger effect = lower value",0.93
same,normalized growth,"S. cerevisiae deletion strains, locus YNL183C, strain NPR1, stronger effect = lower value",0.983
same,normalized growth,"S. cerevisiae deletion strains, locus YNL209W, strain ssb2, stronger effect = lower value",0.995
same,normalized growth,"S. cerevisiae deletion strains, locus YNL233W, strain BNI4, stronger effect = lower value",0.986
same,normalized growth,"S. cerevisiae deletion strains, locus YNL248C, strain rpa49, stronger effect = lower value",0.98
same,normalized growth,"S. cerevisiae deletion strains, locus YNL250W, strain rad50, stronger effect = lower value",1
same,normalized growth,"S. cerevisiae deletion strains, locus YNL271C, strain bni1, stronger effect = lower value",1.02
same,normalized growth,"S. cerevisiae deletion strains, locus YNL298W, strain CLA4, stronger effect = lower value",1.01
same,normalized growth,"S. cerevisiae deletion strains, locus YNL307C, strain MCK1, stronger effect = lower value",0.986
same,normalized growth,"S. cerevisiae deletion strains, locus YNL322C, strain KRE1 (second series), stronger effect = lower value",0.985
same,normalized growth,"S. cerevisiae deletion strains, locus YNR049C, strain mso1, stronger effect = lower value",0.997
same,normalized growth,"S. cerevisiae deletion strains, locus YNR052C, strain pop2, stronger effect = lower value",1.01
same,normalized growth,"S. cerevisiae deletion strains, locus YOL006C, strain TOP1, stronger effect = lower value",0.897
same,normalized growth,"S. cerevisiae deletion strains, locus YOL012C, strain htz1",1.16
same,normalized growth,"S. cerevisiae deletion strains, locus YOL147C, strain pex11, stronger effect = lower value",0.999
same,normalized growth,"S. cerevisiae deletion strains, locus YOR001W, strain rrp6, stronger effect = lower value",0.966
same,normalized growth,"S. cerevisiae deletion strains, locus YOR061W, strain CKA2, stronger effect = lower value",0.998
same,normalized growth,"S. cerevisiae deletion strains, locus YOR069W, strain VPS5, stronger effect = lower value",1.01
same,normalized growth,"S. cerevisiae deletion strains, locus YOR070C, strain gyp1, stronger effect = lower value",0.961
same,normalized growth,"S. cerevisiae deletion strains, locus YOR080W, strain dia2, stronger effect = lower value",0.974
same,normalized growth,"S. cerevisiae deletion strains, locus YOR083W, strain WHI5, stronger effect = lower value",0.98
same,normalized growth,"S. cerevisiae deletion strains, locus YOR106W, strain vam3, stronger effect = lower value",1.02
same,normalized growth,"S. cerevisiae deletion strains, locus YOR136W, strain idh2, stronger effect = lower value",1
same,normalized growth,"S. cerevisiae deletion strains, locus YOR144C, strain elg1, stronger effect = lower value",0.992
same,normalized growth,"S. cerevisiae deletion strains, locus YOR184W, strain ser1, stronger effect = lower value",0.925
same,normalized growth,"S. cerevisiae deletion strains, locus YOR231W, strain MKK1, stronger effect = lower value",1.05
same,normalized growth,"S. cerevisiae deletion strains, locus YOR265W, strain rbl2, stronger effect = lower value",0.989
same,normalized growth,"S. cerevisiae deletion strains, locus YOR270C, strain vph1, stronger effect = lower value",0.939
same,normalized growth,"S. cerevisiae deletion strains, locus YOR290C, strain snf2, stronger effect = lower value",0.989
same,normalized growth,"S. cerevisiae deletion strains, locus YOR316C, strain cot1, stronger effect = lower value",0.999
same,normalized growth,"S. cerevisiae deletion strains, locus YPL051W, strain arl3, stronger effect = lower value",0.941
same,normalized growth,"S. cerevisiae deletion strains, locus YPL055C, strain LGE1, stronger effect = lower value",0.929
same,normalized growth,"S. cerevisiae deletion strains, locus YPL078C, strain atp4, stronger effect = lower value",0.982
same,normalized growth,"S. cerevisiae deletion strains, locus YPL106C, strain sse1, stronger effect = lower value",1
same,normalized growth,"S. cerevisiae deletion strains, locus YPL240C, strain hsp82, stronger effect = lower value",1.01
same,normalized growth,"S. cerevisiae deletion strains, locus YPL241C, strain CIN2, stronger effect = lower value",1
same,normalized growth,"S. cerevisiae deletion strains, locus YPL256C, strain CLN2, stronger effect = lower value",1.05
same,normalized growth,"S. cerevisiae deletion strains, locus YPR119W, strain clb2, stronger effect = lower value",1
same,normalized growth,"S. cerevisiae deletion strains, locus YPR141C, strain kar3, stronger effect = lower value",1
same,normalized growth,"S. cerevisiae deletion strains, locus YPR163C, strain tif3, stronger effect = lower value",1.01
same,normalized growth,"S. cerevisiae deletion strains, locus YPR167C, strain met16, stronger effect = lower value",1
same,normalized growth,"S. cerevisiae deletion strains, strain wtn01, stronger effect = lower value",1.01
same,normalized growth,"S. cerevisiae strains, strain wild type, stronger effect = lower value",0.987
